{"source": "the supplement of paper PMC11417369", "note": "± gives the standard deviation of the averaged measurements. The full ranking holds about 25,000 sequences; the median of “ln(normalized median fluorescence intensity)” is about 7.9, and the highest 2% start at about 11. Shown is part of a subset that was picked to be rich in the highest values.", "data": [{"tested_on": "PfAP2-I AP2 domain 3 (GST-tagged)", "assay": "gcPBM binding intensity (ln(normalized median fluorescence intensity)); higher = stronger DNA binding", "summary_of_the_method": "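Binding intensity is defined as the maximum Masliner-normalised natural-log median intensity across replicate spots for either probe orientation. It was measured on an Agilent 4 × 180k array of primer-extended double-stranded 36-bp intergenic genomic probes and negative controls, to which GST-tagged P. falciparum DNA-binding domains made in E. coli were applied for 1 h in 1× PBS with 1% milk, 0.2 mg/ml BSA, 0.5% salmon testes DNA and 0.03% Triton X-100. Detection was by Alexa488 anti-GST antibody and scanning at 488 nm.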", "values": [{"sequence": "AACTATTTTATTATATGTACTTACGAATTTATAAAA [XGTACX_site5262]", "gcPBM binding intensity (ln)": "7.87 ± 0.35"}, {"sequence": "TATATACTCATGCGCACACACAAGTGGGAAATTTGG [CACACA_site5056]", "gcPBM binding intensity (ln)": "8.35 ± 0.6"}, {"sequence": "CAATATATTATATGGGTGCAAACCACATATAAATAA", "gcPBM binding intensity (ln)": "10.1 ± 0.33"}, {"sequence": "AATTGAAAAATCAGCACACACACAAATACATACATA [CACACA_site3232]", "gcPBM binding intensity (ln)": "8.09 ± 0.4"}, {"sequence": "ACCTTATAAAAAAAAAGTACATATATAAATAATAAA [XGTACX_site4338]", "gcPBM binding intensity (ln)": "8.29 ± 0.13"}, {"sequence": "CTGTACACTTAAACGGTGCAAAAAGAAAAAAAAGAA", "gcPBM binding intensity (ln)": "11 ± 0.38"}, {"sequence": "TTGATATATAATAATACACACTTACATAATTAATTA [CACACA_site4320]", "gcPBM binding intensity (ln)": "7.88 ± 0.37"}, {"sequence": "TTTATCAAAATAAATGCACACAAATTGCACATATCT [CACACA_site8281]", "gcPBM binding intensity (ln)": "10.31 ± 0.035"}, {"sequence": "TTTTTTTTTTTTTTGGTGCGTTTATATATAAATATA", "gcPBM binding intensity (ln)": "10.4 ± 0.86"}, {"sequence": "AAGTAATTTGTTGACACACACACACGCATACCTATA [CACACA_site7140]", "gcPBM binding intensity (ln)": "8.07 ± 0.65"}, {"sequence": "ATATATATATATGTAGTGCATTTTATATATAATATT", "gcPBM binding intensity (ln)": "9.875 ± 0.035"}, {"sequence": "TATCATCTTAATATCGTGCACATTTATAGAACGAAA [GTGCAC_site9992]", "gcPBM binding intensity (ln)": "11 ± 0.12"}, {"sequence": "TATTTAATTATATAAAATTAAATTTTTAATTCTTCC [CACACA_negctrl_site473]", "gcPBM binding intensity (ln)": "7.28 ± 0.53"}, {"sequence": "AAAATATAATATATTGCACACAAAAAGTGAATTATT [CACACA_site8489]", "gcPBM binding intensity (ln)": "10 ± 0.62"}, {"sequence": "TTTTTTTTTAATTATGCATGTAAATTATATATTATA [TGCATGCA_site335]", "gcPBM binding intensity (ln)": "8.55 ± 1.1"}, {"sequence": "ATATATATATATTTTACACACAATGGAGAAAAAAAT [CACACA_site644]", "gcPBM binding intensity (ln)": "9.01 ± 0.092"}, {"sequence": "TCTAATTTAAAATACACACACATATCTATAATATAT [CACACA_site7029]", "gcPBM binding intensity (ln)": "7.63 ± 0.28"}, {"sequence": "TTTCTCCATATTAAAGTGCATTAATAACAAAAATAA [GTGCAC_site9934]", "gcPBM binding intensity (ln)": "11.4 ± 0.81"}, {"sequence": "TATGTATATATTTGTGCACACCAAAGTTTGATTTTA [CACACA_site1861]", "gcPBM binding intensity (ln)": "10.71 ± 0.014"}, {"sequence": "ATATATATATTTATAGTGCATTTATATTAAAATATC [GTGCAC_site9818]", "gcPBM binding intensity (ln)": "10.54 ± 0.021"}, {"sequence": "ATATATTACAAATGGAGTACTAAAAATATTCTATAT [XGTACX_site6669]", "gcPBM binding intensity (ln)": "8.02 ± 0.38"}, {"sequence": "TTTTTTTTCTAAATTATATGAAAATATATGTTATGT [GTGCAC_negctrl_site85]", "gcPBM binding intensity (ln)": "7.79 ± 0.23"}, {"sequence": "TTTGTTCTTTTTGAAGTGCACTGAAATATAACAAAA", "gcPBM binding intensity (ln)": "11.3 ± 0.16"}, {"sequence": "AATATGTTATAAATATGTTATAAATAATAAATAAAT [GTGCAC_negctrl_site135]", "gcPBM binding intensity (ln)": "7.74 ± 0.62"}, {"sequence": "GAAAAGCAGATAAATGTGCACATATATGTTTGTATA", "gcPBM binding intensity (ln)": "9.71 ± 0.43"}, {"sequence": "AAAGAAATTATTTGTTGTACATATGTTATTTTTTTT [XGTACX_site7570]", "gcPBM binding intensity (ln)": "7.75 ± 0.25"}, {"sequence": "ATACATATATGTGTGTGTACATAAATGTATATATTT [XGTACX_site6242]", "gcPBM binding intensity (ln)": "7.93 ± 0.38"}, {"sequence": "CATTAAAATATGAGATGTACACAATATCTATTATAT [XGTACX_site4979]", "gcPBM binding intensity (ln)": "7.82 ± 0.51"}, {"sequence": "TAAATAAATAAAAATAGTACATAATTATTATTATTA [XGTACX_site4981]", "gcPBM binding intensity (ln)": "7.42 ± 0.22"}, {"sequence": "TATATATAAATATATACACACATGAAAATAAATAAA [CACACA_site2514]", "gcPBM binding intensity (ln)": "7.67 ± 0.45"}, {"sequence": "AATATAATATAATGCACACATAAAACAAAAAAAAAA [CACACA_site3012]", "gcPBM binding intensity (ln)": "11 ± 0.86"}, {"sequence": "TCTTTTACAAAAGCTATAACATTCACCACATTATAA [GTGCAC_negctrl_site133]", "gcPBM binding intensity (ln)": "7.68 ± 0.65"}, {"sequence": "TATATAAATTAACCAGTGCATTATTTGGAAATTATT", "gcPBM binding intensity (ln)": "11.1 ± 0.59"}, {"sequence": "TATCCATTTCTTTATGTGCACATTAAATATATTTGT", "gcPBM binding intensity (ln)": "10.2 ± 0.4"}, {"sequence": "TTTTACAAAATAAAAATATAGAATACGGTAAATTAT [GTGCAC_negctrl_site40]", "gcPBM binding intensity (ln)": "7.87 ± 0.73"}, {"sequence": "ACAAATCTAAGATAGTGTACATTTATATATATATAT [XGTACX_site8740]", "gcPBM binding intensity (ln)": "9.4 ± 0.24"}, {"sequence": "ATTAATAATCGAAAGGTGCACTTTGATTTGATAACA", "gcPBM binding intensity (ln)": "11.2 ± 0.3"}, {"sequence": "TTTTGTTATAAATAATGTACATATTTATTTAAAATT [XGTACX_site6610]", "gcPBM binding intensity (ln)": "7.69 ± 0.38"}, {"sequence": "AATGCTATCATTAATGCACACATTTAAACTTAATAT [CACACA_site5878]", "gcPBM binding intensity (ln)": "11 ± 0.61"}, {"sequence": "ATATATATATATATATGTACATACATACAATCATAT [XGTACX_site6410]", "gcPBM binding intensity (ln)": "9.38 ± 0.54"}, {"sequence": "TAATCATAAAAAAATACACACATATAAAATATAGAT [CACACA_site7020]", "gcPBM binding intensity (ln)": "7.51 ± 0.63"}, {"sequence": "ATATATTTTAGGAGAGTGCATTTAATATTATTTAAT [GTGCAC_site9444]", "gcPBM binding intensity (ln)": "10.7 ± 0.62"}, {"sequence": "AAAAAATTTTGAAATTGTACATATATAAAAAATATA [XGTACX_site2629]", "gcPBM binding intensity (ln)": "7.59 ± 0.29"}, {"sequence": "TATGAAGTACACAATACACACTAATTATATATAAAT [CACACA_site5444]", "gcPBM binding intensity (ln)": "7.88 ± 0.28"}, {"sequence": "TATAAACCTTTTTGCACGCACACAAAAAAAAAATAA [CACACA_site168]", "gcPBM binding intensity (ln)": "9.99 ± 0.46"}, {"sequence": "TTATGAAAAAAATACTGTACACAATATGACGAAAGT [XGTACX_site2283]", "gcPBM binding intensity (ln)": "8.46 ± 0.42"}, {"sequence": "TTTATTTATCTTTACGCACACACTTGCATGTACAAA [CACACA_site1118]", "gcPBM binding intensity (ln)": "9.455 ± 0.021"}, {"sequence": "TGCTTATATATACGTGCACACATATATATAAGATAT [CACACA_site8516]", "gcPBM binding intensity (ln)": "10.9 ± 0.11"}]}]}
